This is an account of results in PubChem BioAssay.

Inconclusive results are not listed. Calls of active or inactive are those of the source.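 The calls were made as follows, unless noted: active = viability increase at or above a cutoff of the median across tested compounds plus 3 SD (cut at about 8.5% in these data, passing the limit was not always enough); inconclusive = some gains above the cutoff, reason not given; inactive = the rest.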

Test [1] can be described thus: Her2 expression decrease, cell viability multiplex – SKBR3 breast tumor cells, AlphaScreen, ATP viability, primary screen (AID 461;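 active = Her2 level under about 52% in both replicate screens, with viability over 70% of control, limit read from the data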;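 as to Her2 level: lower value means less Her2 protein in the cells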;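 as to viability: percent of carrier control wells set as 100% viability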). The note with it: SKBR3 Her2 protein level, 18-24 h, measured here: SKBR3 viability, ATP luminescence, at 10 µM. A general note: Alpha assays give light when donor and acceptor beads are brought close together.
Test [2] deals with Receptor tyrosine-protein kinase erbB-2 (Homo sapiens) (UniProt P04626). The description is as above. The following applies: 18-24 h, at 10 µM, stronger effect = lower value.
Receptor tyrosine-protein kinase erbB-2 (Homo sapiens), sequence (P04626 whole entry, looked up): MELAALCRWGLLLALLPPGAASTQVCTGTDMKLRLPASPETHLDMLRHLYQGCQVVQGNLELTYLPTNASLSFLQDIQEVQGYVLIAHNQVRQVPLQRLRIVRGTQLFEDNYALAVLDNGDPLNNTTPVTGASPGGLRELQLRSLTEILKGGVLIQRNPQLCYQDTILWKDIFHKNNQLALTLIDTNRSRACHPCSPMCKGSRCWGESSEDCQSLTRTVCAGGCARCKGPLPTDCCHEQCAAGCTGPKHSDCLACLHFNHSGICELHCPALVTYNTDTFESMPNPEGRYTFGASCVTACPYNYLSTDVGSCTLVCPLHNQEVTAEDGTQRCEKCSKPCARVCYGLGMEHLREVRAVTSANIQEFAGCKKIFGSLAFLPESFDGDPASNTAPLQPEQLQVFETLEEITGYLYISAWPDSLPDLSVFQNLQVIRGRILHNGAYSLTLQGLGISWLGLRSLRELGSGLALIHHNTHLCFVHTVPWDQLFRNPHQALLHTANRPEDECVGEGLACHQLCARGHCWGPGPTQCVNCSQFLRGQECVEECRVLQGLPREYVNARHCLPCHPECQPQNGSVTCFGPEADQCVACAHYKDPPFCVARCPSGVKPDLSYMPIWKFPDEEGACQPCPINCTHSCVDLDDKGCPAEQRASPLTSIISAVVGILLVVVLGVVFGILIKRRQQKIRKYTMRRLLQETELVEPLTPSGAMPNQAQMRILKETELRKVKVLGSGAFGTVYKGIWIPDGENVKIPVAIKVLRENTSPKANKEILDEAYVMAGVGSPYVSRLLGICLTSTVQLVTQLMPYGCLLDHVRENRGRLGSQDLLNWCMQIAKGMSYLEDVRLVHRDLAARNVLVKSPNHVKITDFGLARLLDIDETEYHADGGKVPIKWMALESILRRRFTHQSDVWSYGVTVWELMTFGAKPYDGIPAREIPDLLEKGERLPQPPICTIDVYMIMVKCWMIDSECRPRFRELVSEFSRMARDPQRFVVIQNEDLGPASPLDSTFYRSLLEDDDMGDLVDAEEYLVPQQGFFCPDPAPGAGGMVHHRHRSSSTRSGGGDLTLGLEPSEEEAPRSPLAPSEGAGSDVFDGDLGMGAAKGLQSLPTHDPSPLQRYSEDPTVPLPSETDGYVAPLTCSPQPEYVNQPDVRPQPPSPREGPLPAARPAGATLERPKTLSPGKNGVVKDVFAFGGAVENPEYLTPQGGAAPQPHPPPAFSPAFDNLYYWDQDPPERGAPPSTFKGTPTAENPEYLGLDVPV
The nature of test [3]: reduced viability of SK-BR-3 breast cancer cells – cell-based, 24 h, human, pilot screen (AID 572;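 active = viability at or below 10% of carrier control in both of two separate runs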;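 also: compound exposure lasted between 18 and 24 h rather than exactly 24 h; 100% = carrier-treated control wells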). The note with it: SK-BR-3 viability, CellTiter-Glo luminescence, at 10 µM, stronger effect = lower value. In general terms: ATP-based viability assays read luminescence as a measure of living cells.
Test [4] can be described thus: HUVEC growth inhibition – cell-based, human, primary screen (AID 575;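 active = viability at or below 30% in both replicate assays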;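 also: 100% = median of untreated cell wells with 0.1% DMSO on each plate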). The following applies: HUVEC proliferation, CellTiter-Glo luminescence, 72 h; at 10 µM; stronger effect = lower value.
A short description of test [5]: H69AR cell proliferation blockers – human, duplicate replicates, primary screen (AID 580;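 active = viability at or under a set limit in both replicates, limit being median viability minus 3 SD, cut at about 48% in these data, passing the limit was not always enough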;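 also: 100% = mean luminescence of untreated wells and 0% = no signal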). The note with it: H69AR lung tumor cells viability, ATP luminescence, 72 h; at 10 µM; stronger effect = lower value.
Test [6] can be described thus: MRP1 drug-resistance reversers in H69AR cells – cell-based, doxorubicin co-treatment, pilot screen (AID 601;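 active = viability loss from added drug above about 55%, and viability with drug at most 40%, in both replicates, limit read from the data, passing the limit was not always enough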). The following applies: CellTiter-Glo, 72 h, at 10 µM; for differential viability (reversal): stronger effect = higher value.
Test [7] can be described thus: yeast transport mutant growth inhibition pilot in 384-well plates, post-Golgi transport modulator project (AID 636; in the data active = inhibition above about 31%). The following applies: absorbance 615 nm, about 18 h, stronger effect = higher value.
Test [8] can be described thus: growth suppression of yeast trafficking mutant, preliminary HTS, modulators of trafficking downstream of Golgi apparatus project, 1536-format plate, OD 615 nm (AID 637; in the data active = inhibition above about 30%). The following applies: yeast transport mutant growth, absorbance 615 nm, 18 h; stronger effect = higher value.
The nature of test [9]: S. cerevisiae growth inhibition in permissive medium (OD615), pilot counter-assay for S. cerevisiae lifespan shortening project, permissive growth control (AID 705;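 active = growth inhibition above 25% in both replicates, a cutoff set 3 SD above the mean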). The following applies: OD615, 24 h, at 10 µM, stronger effect = higher value.
Test [10] can be described thus: S. cerevisiae growth inhibition in restrictive medium, OD615, pilot screen, restrictive growth control, yeast lifespan reduction project (AID 706;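 active = growth inhibition above a set limit, 3 SD over mean compound inhibition, in both replicates, cut at about 43% in these data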;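 also: modified DeaD lifespan yeast strain shifted to restrictive glucose medium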). The following applies: OD615, 48 h, at 10 µM, stronger effect = higher value.
Test [11] is described as follows: doxorubicin toxicity protection in MRP-1 cells – H69AR cells, CellTiter-Glo, duplicate, MRP-1 activator project, pilot screen (AID 807).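 Also: compound pretreatment 18-22 h then 72 h combined with doxorubicin; 0% = doxorubicin alone and 100% = vehicle without doxorubicin.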 The following applies: H69AR viability with doxorubicin, CellTiter-Glo luminescence; at 10 µM; stronger effect = higher value.
The nature of test [12]: viability of HCT116 without oncogenic beta-catenin – human colon tumor cells, pilot screen (AID 823;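 active = cell viability at or below a set limit in both duplicate runs, the limit being the all-compound median minus 4 SD, cut at about 23% in these data, passing the limit was not always enough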;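 also: 0% = wells killed by 20 µM Hyamine and 100% = untreated DMSO cell wells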). The note with it: HCT116 beta-catenin knockout viability, CellTiter-Glo, 60 h; at 10 µM; stronger effect = lower value.
The nature of test [13]: viability of PTEN-null HCT116 cells – cell-based, HCT116 clonal line, CellTiter-Glo, pilot screen (AID 824;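 active = viability at or below 27.92% in each of two runs, the all-compound median minus 4 SD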;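 also: 0% = 20 µM Hyamine control and 100% = vehicle cell control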). The note with it: HCT116 PTEN-deleted viability, 60 h, at 10 µM, stronger effect = lower value.
Test [14] in a line: RAM pathway blockade in budding yeast – dse1pr::URA3 reporter, 5-FOA selection, pilot screen (AID 869;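 active = inhibition over a set limit, the all-compound mean plus 3 SD, in both replicate runs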;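 also: 0% = DMSO wells with no growth and 100% = 10 µM 1-NA-PP1 with full growth; RAM network block rescues cells from 5-FOA so hits raise OD615 growth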). The following applies: S. cerevisiae dse1pr::URA3 5-FOA growth, OD615, 2 d; at 10 µM; stronger effect = higher value; strain carries analog-sensitive mutant Cbk1 kinase.
A short description of test [15]: RAM signaling pathway blockade in yeast – S. cerevisiae, Pdr1DBD-CYC8 efflux-inhibited sensitized strain, primary screen (AID 1298;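 active = RAM network inhibition above 8.4% in each of two replicates, 3 SD over the compound average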;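 also: 0% = DMSO untreated cells without growth and 100% = 10 µM 1-NA-PP1 full growth; higher means more yeast growth rescued from 5-FOA killing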). The note with it: S. cerevisiae cbk1-as DSE1-URA3 strain, 5-FOA growth OD615, 2 d; at 50 µM; stronger effect = higher value.
Setting [16] is: H69AR cells + 2 uM doxorubicin, measured here: viability with 2 uM doxorubicin, stronger effect = lower value.
[17] abbreviates: H69AR cells, compound alone cytotoxicity.

Take `Cc1ccc(-c2nc3cnccn3c2Nc2ccc3c(c2)OCO3)o1`: the viability in test [1] was 91.5%; in [3], 91.5% (inactive); in [4] it was 92.4% (inactive); in test [5], 77.7% (inactive); in test [6] (setting [16]), 91.3%; in [6] (setting [17]), 77.7%. Moreover, the results for the viability in test [12] and in test [13] were 95.8% (inactive) and 91.9% (inactive), respectively. In [2], the Her2 level was 90.5% (inactive). Also, in [6] (H69AR cells + 2 uM doxorubicin), the differential viability (reversal) is -13.6% (inactive). Further, the inhibition in test [7] is -6.53% (inactive); in test [8], -2.83% (inactive); in test [14], 1.34% (inactive). In addition, the figures for the growth inhibition in [9] and in test [10] were -15.8% (inactive) and 3.3% (inactive), respectively. The viability increase in test [11] is -3.1% (inactive). For the same molecule, in test [15], the RAM network inhibition was 12.5% (inactive).
On to `COc1cccc(-c2cc(C(F)(F)F)nc(NCc3ccco3)n2)c1`, for which the viability was 108% in [1]; 108% (inactive) in test [3]; 61.6% (inactive) in test [4]; 95.8% (inactive) in [5]; 87.7% in test [6] (setting [16]); 95.8% in [6] (setting [17]). Further, the figures for the viability in [12] and in test [13] were 70.9% (inactive) and 67.6% (inactive), respectively. For the same molecule, the Her2 level in test [2] was 94.5% (inactive). The differential viability (reversal) in [6] (H69AR cells + 2 uM doxorubicin) was 8.14% (inactive). For the same molecule, the inhibition in test [7] was -5.27% (inactive); in test [8], -1.48% (inactive); in test [14] it was 2.38% (inactive). Also, the growth inhibition in test [9] is 0.4% (inactive); in test [10] it was 18% (inactive). Also, the viability increase in test [11] was -3.81% (inactive). For the same molecule, the RAM network inhibition in test [15] is 8.17% (inactive).
Regarding `Cc1ccc(-n2nc(C)c3cc(C(=O)O)sc32)cc1`, the viability was 97% in test [1]; 97% (inactive) in test [3]; 70.7% (inactive) in test [4]; 87.2% (inactive) in test [5]; 86.8% in test [6] (setting [16]); 87.2% in [6] (setting [17]). Moreover, the viability in test [12] is 93.1% (inactive); in test [13], 94.9% (inactive). Besides, the Her2 level in test [2] is 95.5% (inactive). Moreover, in [6] (H69AR cells + 2 uM doxorubicin), the differential viability (reversal) was 0.315% (inactive). The inhibition was -2.31% (inactive) in test [7], -2% (inactive) in test [8] and 2.74% (inactive) in test [14]. Also, the growth inhibition is 16% (inactive) in test [9] and 21.7% (inactive) in test [10]. In addition, the viability increase in test [11] is -2.19% (inactive). In addition, in test [15], the RAM network inhibition was -1.34% (inactive).
As to `O=C(c1cccs1)N1CCc2ccccc21`, the viability was 110% in test [1]; 110% (inactive) in [3]; 83% (inactive) in [4]; 94% (inactive) in test [5]; 79.5% in test [6] (setting [16]); 94% in [6] (setting [17]). Moreover, the viability in [12] is 96.3% (inactive); in [13] it was 95.8% (inactive). Also, the Her2 level in test [2] is 82% (inactive). In addition, the differential viability (reversal) in test [6] (H69AR cells + 2 uM doxorubicin) is 14.6% (inactive). Also, the inhibition in test [7] is -5.47% (inactive); in test [8], 0.97% (inactive); in test [14], 1.48% (inactive). Also, the growth inhibition is 1.98% (inactive) in test [9] and 1.57% (inactive) in [10]. Moreover, the viability increase in test [11] was -1.9% (inactive). Further, in [15], the RAM network inhibition was 1.66% (inactive).
With `CC(=O)c1ccc(NC(=O)C2CCN(S(=O)(=O)c3cccc4cccnc34)CC2)cc1`, the viability in [1] was 97.5%; in test [3], 97.5% (inactive); in [4] it was 100% (inactive); in test [5], 84.3% (inactive); in test [6] (setting [16]), 89.4%; in test [6] (setting [17]) it was 84.3%. For the same molecule, the viability in test [12] is 107% (inactive); in test [13], 99.8% (inactive). In addition, the Her2 level in test [2] is 117% (inactive). In addition, in [6] (H69AR cells + 2 uM doxorubicin), the differential viability (reversal) is -5.16% (inactive). Besides, the inhibition in [7] is -2.67% (inactive); in test [8], -5% (inactive); in test [14], 1.35% (inactive). Moreover, the growth inhibition was -5.1% (inactive) in test [9] and -5.57% (inactive) in test [10]. The viability increase in test [11] was -1.12% (inactive). Further, the RAM network inhibition in test [15] is 8.91% (inactive).
As for `COc1ccc(CNC(=O)c2cnc3n(c2=O)CCS3)cc1`, the viability is 81.5% in test [1]; 81.5% (inactive) in test [3]; 90.6% (inactive) in test [4]; 94.9% (inactive) in [5]; 97.9% in test [6] (setting [16]); 94.9% in test [6] (setting [17]). The viability in [12] was 95.8% (inactive); in test [13] it was 98.3% (inactive). Further, the Her2 level in test [2] is 87.5% (inactive). Besides, the differential viability (reversal) in [6] (H69AR cells + 2 uM doxorubicin) was -3.02% (inactive). The inhibition in test [7] was -3.87% (inactive); in test [8], -2.17% (inactive); in test [14], 3.5% (inactive). Moreover, the results for the growth inhibition in test [9] and in test [10] were 5.72% (inactive) and 4.27% (inactive), respectively. In addition, in [11], the viability increase is -1.21% (inactive). Further, the RAM network inhibition in test [15] was 2.5% (inactive).
Regarding `CCOC(=O)N1CCC(NC(=O)c2cnn3ccccc23)CC1`, the viability was 112% in test [1]; 112% (inactive) in test [3]; 86% (inactive) in test [4]; 87.1% (inactive) in test [5]; 85.9% in [6] (setting [16]); 87.1% in test [6] (setting [17]). Also, the viability is 108% (inactive) in test [12] and 99.9% (inactive) in test [13]. Moreover, the Her2 level in test [2] is 123% (inactive). Moreover, the differential viability (reversal) in test [6] (H69AR cells + 2 uM doxorubicin) is 1.21% (inactive). In addition, the inhibition in test [7] was -1.2% (inactive); in [8], 3.67% (inactive); in [14], 0.135% (inactive). The growth inhibition in test [9] was -12.9% (inactive); in test [10], -10.7% (inactive). Also, the viability increase in test [11] was -1.34% (inactive). The RAM network inhibition in [15] is 2.01% (inactive).

The term viability denotes a read-out of living cells in per cent, often relative to untreated cells. In general, inhibition refers to the relative decrease from the control value, in per cent.
